# Laboratory results: PubChem BioAssay (NCI)
# The panel holds about 79,000 compounds, 15% with a hit somewhere; the sample as a whole holds those more often. Unmarked numbers belong to inactive results. Active and inactive are the calls of the source. Cut-off read from the data, not from the text of the source: active = growth inhibition above about 70%; inactive = the rest.
# Key:
# [1] = NCI Yeast Anticancer Drug Screen. Data for the rad50 strain (AID 155);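 note: 0% = growth of vehicle-only cultures of the same strain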; details: S. cerevisiae rad50 strain growth inhibition, stronger effect = higher value
# Summary of the method: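 Yeast carrying a defined DNA repair defect were exposed to test compounds, and growth was compared with vehicle-treated controls to give percent inhibition.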
# [2] = NCI Yeast Anticancer Drug Screen. Data for the mec2-1 strain (AID 157); details: S. cerevisiae mec2-1 strain, stronger effect = higher value
# Summary of the method: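 Readout is yeast growth inhibition, normalised to vehicle-treated controls, in the mec2-1 strain exposed to compound.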
# [3] = NCI Yeast Anticancer Drug Screen. Data for the sgs1 mgt1 strain (AID 161);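 note: 0% = growth of cultures given vehicle only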; details: S. cerevisiae sgs1 mgt1 strain, stronger effect = higher value
# Summary of the method: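 Yeast cells carrying a defined DNA-repair defect were exposed to test compounds. Growth inhibition was measured relative to vehicle-treated controls.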
# [4] = NCI Yeast Anticancer Drug Screen. Data for the cln2 rad14 strain (AID 165);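 note: 0% = growth equal to vehicle treated cultures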; details: S. cerevisiae cln2 rad14 strain, stronger effect = higher value
# Summary of the method: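 Relative to vehicle controls, growth inhibition of compound-treated cln2 rad14 yeast was recorded.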
# [5] = NCI Yeast Anticancer Drug Screen. Data for the bub3 strain (AID 167); details: S. cerevisiae bub3 mutant strain, stronger effect = higher value
# Summary of the method: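 Compounds were applied to a genetically altered yeast strain carrying a cell-cycle control defect. Growth inhibition was scored against vehicle-treated controls.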
# [6] = NCI Yeast Anticancer Drug Screen. Data for the mlh1 rad18 strain (AID 175); details: S. cerevisiae mlh1 rad18 strain growth inhibition, stronger effect = higher value
# Summary of the method: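 Test agents were incubated with a yeast strain of defined genotype (DNA damage repair defect). Inhibition of growth was derived by comparison with vehicle-exposed cultures.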
# [7] = at 5.0 µM (retest, dose inferred, filed as 0.5)
# [8] = at 50.0 µM (retest, dose inferred, filed as 5.0)
Structure (SMILES),"growth inhibition [1, 7]","growth inhibition [1, 8]",growth inhibition ([1]; at 50.0 µM),"growth inhibition [2, 7]","growth inhibition [2, 8]",growth inhibition ([2]; at 50.0 µM),"growth inhibition [3, 7]","growth inhibition [3, 8]",growth inhibition ([3]; at 50.0 µM),"growth inhibition [4, 7]","growth inhibition [4, 8]",growth inhibition ([4]; at 50.0 µM),"growth inhibition [5, 7]","growth inhibition [5, 8]",growth inhibition ([5]; at 50.0 µM),"growth inhibition [6, 7]","growth inhibition [6, 8]",growth inhibition ([6]; at 50.0 µM)
C/C(=N/NC(=S)Nc1ccc(C)cc1)c1ccccn1,31%,99% (active),79.2% (active),33%,99% (active),84.9% (active),32%,99% (active),88.5% (active),-15%,99% (active),88.3% (active),-7%,99% (active),90% (active),20%,99% (active),87.9% (active)
c1ccc(N2CCN(c3ccccc3)C2Cc2c[nH]c3ccccc23)cc1,30%,98% (active),99.2% (active),19%,99% (active),98.4% (active),25%,98% (active),99.4% (active),17%,99% (active),92.5% (active),61%,98% (active),99.2% (active),61%,99% (active),98.9% (active)
O=C(OCc1ccccc1CN1CCOCC1)c1ccc(Br)cc1,-30%,29%,77.3% (active),-2%,-2%,74.5% (active),-2%,77% (active),93.7% (active),-1%,-7%,51.9%,2%,41%,92.1% (active),4%,36%,76.1% (active)
CC(C)C(Br)CC/C(CBr)=C(\Cl)CCl (configuration not stated),24%,99% (active),87% (active),21%,99% (active),85.1% (active),13%,99% (active),92.5% (active),17%,98% (active),90.2% (active),30%,99% (active),92.2% (active),17%,99% (active),56.4%
CNS(=O)(=O)c1ccccc1C=C(c1ccccc1)c1ccccc1,2%,90% (active),93.1% (active),-12%,93% (active),86.2% (active),4%,93% (active),94% (active),2%,89% (active),65.8%,-11%,92% (active),81.8% (active),-2%,91% (active),94.1% (active)
CCCCCN(CCCCC)C(=O)CCl,-2%,30%,68.6%,-3%,15%,53.5%,-3%,10%,69.2%,8%,7%,-6.75%,12%,58%,82.5% (active),-1%,23%,85.3% (active)
S=C(NN1CCOCC1)SSC(=S)NN1CCOCC1,97% (active),99% (active),99.5% (active),97% (active),99% (active),99.6% (active),94% (active),99% (active),99.6% (active),92% (active),83% (active),99.3% (active),34%,99% (active),99.8% (active),77% (active),99% (active),99.5% (active)
CCCSc1n[nH]c(=S)s1,-3%,5%,27%,2%,30%,53%,-1%,46%,73.1% (active),-10%,29%,32.6%,-6%,13%,52%,-1%,15%,41.7%
COc1ccc(CC2c3cc4c(cc3CCN2C)OCO4)c(C=O)c1OC (configuration not stated),-2%,-4%,82% (active),-1%,-1%,86.7% (active),-1%,-3%,83.3% (active),-4%,-11%,84.7% (active),-2%,1%,57.3%,-2%,-4%,-38.8%
CCOC(=O)NN(C(=O)OCC)c1ccc(N=Nc2ccc(OC)cc2)n1C,1%,84% (active),46%,-25%,85% (active),60.8%,-22%,87% (active),70.3% (active),29%,70% (active),71.5% (active),-40%,78% (active),74% (active),-32%,77% (active),69.9%
Cc1cc(N2C(=O)CCSC2=S)ccc1Cl,88% (active),28%,90.9% (active),7%,27%,88.8% (active),48%,43%,90.6% (active),47%,43%,54.5%,45%,71% (active),86% (active),82% (active),18%,87.5% (active)
O=C(/C=C(\OB(F)F)c1ccccc1)c1ccccc1,-2%,-4%,100% (active),-18%,-19%,98.9% (active),-4%,2%,97.4% (active),-8%,4%,98.4% (active),2%,-1%,98.2% (active),1%,-13%,97.9% (active)
CCCCCCCCc1cc[n+](C2=C([O-])c3ccccc3C(=O)C2=O)cc1,99% (active),97% (active),98.8% (active),100% (active),93% (active),98.2% (active),100% (active),98% (active),99% (active),99% (active),95% (active),98.5% (active),99% (active),99% (active),98.8% (active),100% (active),99% (active),98.2% (active)
Cc1ccc(NC(=O)COC(=O)c2cccc3c(=O)c4ccccc4[nH]c23)cc1,51%,89% (active),74.8% (active),27%,80% (active),43.3%,40%,89% (active),29.6%,21%,69%,61.6%,42%,81% (active),72% (active),49%,94% (active),49.5%
CCCCCCCCCCCCCCCC[N+](C)(C)C(C)c1ccc(OC)cc1 (configuration not stated),98% (active),98% (active),90.6% (active),98% (active),98% (active),90.2% (active),98% (active),99% (active),90% (active),98% (active),99% (active),85.8% (active),98% (active),98% (active),92.3% (active),98% (active),97% (active),91.8% (active)
C[n+]1c(-c2ccc(/C=N\NC(=O)c3cccc(C(=O)N/N=C/c4ccc(-c5cn6ccccc6[n+]5C)cc4)c3)cc2)cn2ccccc21,-14%,99% (active),98% (active),27%,99% (active),98.5% (active),0%,99% (active),98.2% (active),-4%,99% (active),97.7% (active),15%,99% (active),98% (active),-14%,99% (active),98.5% (active)
O=C(NC1CCN(Cc2ccccc2)CC1)c1ccc(I)cc1,40%,59%,68%,46%,62%,49.7%,52%,87% (active),74.6% (active),81% (active),88% (active),77.2% (active),60%,49%,74.3% (active),53%,78% (active),76.8% (active)
CCN(CC)CCSCCCNc1cc(C)nc2c1ccc1c2ccc2c(NCCCSCCN(CC)CC)cc(C)nc21,5%,92% (active),97.3% (active),3%,70% (active),97.4% (active),-2%,49%,97.8% (active),-3%,42%,72.5% (active),4%,67%,94.4% (active),8%,94% (active),95.8% (active)
CN(C)c1ccc(/C=C/c2ccnc3ccccc23)c(O)c1,0%,-6%,57%,-4%,-4%,28.6%,0%,-6%,58.9%,3%,-3%,34%,-4%,-6%,40.9%,-8%,-2%,68.8%
